Test results published in the supplement of paper PMC9925115.

These compounds were tested on FLX1 + dox-induced PRKAR1A G325D (assay: difference in log2 fold change of viability vs plate median (dox-induced PRKAR1A G325D minus uninduced); higher = compound less effective when PKA is inhibited). Conditions: concentration: not stated (2 or 5 uM); 5 days.
Description: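 For each plate a log2 fold change vs the plate median was derived, and the values without dox were subtracted from those with dox, averaged over three biological replicates.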

Q: For `Cc1ccccc1-n1c(Cn2ncc3c(N)ncnc32)nc2cccc(C)c2c1=O`, which “difference in log2 fold change of viability” value (“difference in log2 fold change” below) is on record?
A: The value was -0.0566.

Q: `Cn1cc(C2=C(c3cn(C4CCN(Cc5ccccn5)CC4)c4ccccc34)C(=O)NC2=O)c2ccccc21` was tested. Which “difference in log2 fold change” value did it give?
A: Its value is -0.214.

Q: Which “difference in log2 fold change” value does the source give for `CC(C)(C)c1cc(C=C(C#N)C#N)cc(Br)c1O` here?
A: The value was 0.78.

Q: How did the “difference in log2 fold change” value turn out when `CCN1CCN(C(=O)Cc2ccc(Nc3ncc(F)c(Nc4ccc(C(=O)Nc5ccccc5Cl)cc4)n3)cc2)CC1` [Aurora A Inhibitor I] was run?
A: Its value is -0.138.

Q: With `CC(C)(C)c1cc(C=C(C#N)C#N)cc(C(C)(C)C)c1O` [Tyrphostin 9] as the compound, how does the “difference in log2 fold change” value read?
A: The value was 0.375.

Q: How did the “difference in log2 fold change” value turn out when `O=c1[nH]c2ccc(Cl)cc2c(N[C@@H]2CN3CCC2CC3)c1-c1nc2ccccc2[nH]1` was run?
A: The value was -0.0624.
